Source: PubChem BioAssay (NCATS)
Records with an inconclusive call do not appear. Activity calls are given as the source filed them. The call rests on the fitted dose curve; in most records, active means well fitted curve in the direction sought with a large enough effect; inconclusive means small, poorly fitted or top-dose-only effect, or another doubt; inactive means no such curve, though single readings can be large; an effect the other way counts as inactive or inconclusive.

Key:
[1] = test system: HACAT; experiment: qHTS assay to identify novel small-molecules to repurpose for Merkel cell carcinoma treatment (AID 1296009); settings: MCC and control cell lines, CellTiter-Glo viability, 72 h; at 44.8 µM (top of the series) unless noted; further: nearly all actives have a fitted effect of over 60% in size
Summary of the method: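 qHTS format: cells treated with library compounds in DMSO across 8 (NPC) or 11 (MIPE) concentrations. Readout after 72 hr at 37 degree celsius was CellTiter-Glo luminescence.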

[2] = test system: C33A; experiment: Primary qHTS to identify gynecologic anti-cancer compounds using libraries of approved drugs and bioactive compounds (AID 1345084); settings: Gynecologic cancer cell panel viability, ATPlite luminescence, 48 h; series mostly up to 57.5 µM; further: on the % scale 0 is the no-effect control and ±100 the full control effect; nearly all actives have a fitted effect of over 55% in size
Summary of the method: (§1)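 Measured: luminescence after ATPlite addition (15 min, RT). Exposure: 48 h, 37 C, 5% CO2.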

[3] = test system: CAOV3; experiment: as above; settings: Gynecologic cancer cell panel viability, ATPlite luminescence, 48 h; series mostly up to 57.5 µM
Summary of the method: as §1

[4] = test system: CASKI; experiment: as above; settings: Gynecologic cancer cell panel viability, ATPlite luminescence, 48 h; series mostly up to 57.5 µM
Summary of the method: as §1

[5] = test system: Es-2; experiment: as above; settings: Gynecologic cancer cell panel viability, ATPlite luminescence, 48 h; series mostly up to 57.5 µM
Summary of the method: as §1

[6] = test system: HeLa; experiment: as above; settings: Gynecologic cancer cell panel viability, ATPlite luminescence, 48 h; series mostly up to 57.5 µM
Summary of the method: as §1

[7] = test system: Hek293T; experiment: as above; settings: Gynecologic cancer cell panel viability, ATPlite luminescence, 48 h, control line for the selectivity index; series mostly up to 57.5 µM
Summary of the method: as §1

[8] = test system: JEG-3; experiment: as above; settings: Gynecologic cancer cell panel viability, ATPlite luminescence, 48 h; series mostly up to 57.5 µM
Summary of the method: as §1

C/C=C1/[C@H](O[C@@H]2O[C@H](CO)[C@@H](O)[C@H](O)[C@H]2O)OC=C2C(=O)O[C@@H]3C[C@@H](C(C)CO)[C@H](COC(=O)C[C@H]21)[C@H]3C (stereo partly specified)
inactive: outcome [1] inactive [at 17.4 µM] | Potency [2] | Potency [3] | outcome [4] | Potency [5] | Potency [6] | Potency [7] | Potency [8]

CCCSc1nc(NC2CC2c2ccc(F)c(F)c2)c2nnn(C3CC(OCCO)C(O)C3O)c2n1 (stereo unspecified)
inactive: outcome [1] | Potency [2] | Potency [3] | outcome [4] | Potency [5] | Potency [6] | Potency [7] | Potency [8]

CC(C)CC(=O)O[C@@H]1O[C@H](CO)[C@@H](O[C@H]2O[C@H](C)[C@@H](N[C@H]3C=C(CO)[C@@H](O[C@H]4O[C@H](CO)[C@@H](O[C@H]5O[C@H](CO)[C@@H](O[C@H]6O[C@H](CO)[C@@H](O)[C@H](O)[C@H]6O)[C@H](O)[C@H]5O)[C@H](O)[C@H]4O)[C@H](O)[C@H]3O)[C@H](O)[C@H]2O)[C@H](O)[C@H]1O
inactive: outcome [1] inactive [at 9.27 µM] | activity change, negative = cytotoxicity [2] 5.03% [at 11.6 µM] | activity change, negative = cytotoxicity [3] 1.97% [at 11.6 µM] | activity change, negative = cytotoxicity [4] 2.85% [at 11.6 µM] | activity change, negative = cytotoxicity [5] -3.07% [at 11.6 µM] | activity change, negative = cytotoxicity [6] -0.344% [at 11.6 µM] | activity change, negative = cytotoxicity [7] 4.85% [at 11.6 µM] | activity change, negative = cytotoxicity [8] 0.194% [at 11.6 µM]

CC(=O)O[C@@H]1C=C2[C@H](CC[C@@]3(C)[C@@]2(O)CC[C@H]2Cc4c([nH]c5ccccc45)[C@@]23C)O[C@@H]1C(C)(C)O
inactive: outcome [1] inactive [at 17.4 µM] | Potency [2] | Potency [3] | outcome [4] | Potency [5] | Potency [6] | Potency [7] | Potency [8]

C=C1C(=O)O[C@@H]2CC(C)=C([C@@H](C)CCCOC(C)=O)[C@@H](O)[C@H]12
inactive: outcome [1] | Potency [2] | Potency [3] | outcome [4] | Potency [5] | Potency [6] | Potency [7] | Potency [8]

C=C1CCC2C(C)(C)CC(O)CC2(C)C1CCC(C)CC(=O)O (stereo unspecified)
inactive: outcome [1] | Potency [2] | Potency [3] | outcome [4] | Potency [5] | Potency [6] | Potency [7] | Potency [8]

COc1cc(/C=C/c2ccccc2)c(C(=O)O)c(O)c1CC=C(C)C
inactive: outcome [1] | Potency [2] | Potency [3] | outcome [4] | Potency [5] | Potency [6] | Potency [7] | Potency [8]

COc1cc(O)c(C(=O)O)c(CCc2ccccc2)c1
inactive: outcome [1] | Potency [2] | Potency [3] | outcome [4] | Potency [5] | Potency [6] | Potency [7] | Potency [8]

CC1OC(OC2C(OC3C(O[C@H]4CC[C@@]5(C)C(CC[C@]6(C)C5C(=O)CC5=C7CC(C)(C)CC(O)[C@]7(C)CC[C@]56C)C4(C)C)OC(C(=O)O)C(O)C3O)OCC(O)C2O)C(O)C(O)C1O (stereo partly specified)
inactive: outcome [1] inactive [at 9.27 µM] | activity change, negative = cytotoxicity [2] 2.35% [at 11.6 µM] | activity change, negative = cytotoxicity [3] 18.5% [at 11.6 µM] | activity change, negative = cytotoxicity [4] 14.8% [at 11.6 µM] | activity change, negative = cytotoxicity [5] -7.45% [at 11.6 µM] | activity change, negative = cytotoxicity [6] 0.531% [at 11.6 µM] | activity change, negative = cytotoxicity [7] -3% [at 11.6 µM] | activity change, negative = cytotoxicity [8] -0.413% [at 11.6 µM]

CCOC(=O)C1=C(N)Oc2ccc(Cl)cc2C1C(C#N)C(=O)OCC (stereo unspecified)
inactive: outcome [1] | Potency [2] | Potency [3] | outcome [4] | Potency [5] | Potency [6] | Potency [7] | Potency [8]

COc1cccc(C(=O)NCCNc2nc3cc(C)cc(C)c3cc2C#N)c1
inactive: outcome [1] | Potency [2] | Potency [3] | outcome [4] | Potency [5] | Potency [6] | Potency [7] | Potency [8]

COc1cc(C(C)=O)ccc1O[C@@H]1O[C@H](CO)[C@@H](O)[C@H](O)[C@H]1O
inactive: outcome [1] | Potency [2] | Potency [3] | outcome [4] | Potency [5] | Potency [6] | Potency [7] | Potency [8]

CC(=O)O[C@H]1[C@H](O[C@H]2CC[C@]34C[C@]35CC[C@]3(C)[C@@H]([C@@]6(C)CC[C@@H](C(C)(C)O)O6)[C@@H](O)C[C@@]3(C)[C@@H]5C[C@H](O[C@@H]3O[C@H](CO)[C@@H](O)[C@H](O)[C@H]3O)[C@H]4C2(C)C)OC[C@@H](OC(C)=O)[C@@H]1O
inactive: outcome [1] | Potency [2] | Potency [3] | outcome [4] | Potency [5] | Potency [6] | Potency [7] | Potency [8]

C/C(=C/CO)CC[C@H]1[C@]2(C)C[C@H](O)CC(C)(C)[C@H]2CC[C@]1(C)O
inactive: outcome [1] | Potency [2] | Potency [3] | outcome [4] | Potency [5] | Potency [6] | Potency [7] | Potency [8]

O=C(O)c1cccc(CN2C(=O)/C(=C(\c3ccccc3)c3ccc(Cl)cc3)c3ccccc32)c1
inactive: outcome [1] | Potency [2] | Potency [3] | outcome [4] | Potency [5] | Potency [6] | Potency [7] | Potency [8]

C/C=C(\C)C(=O)O[C@H]1C=CC(=O)O[C@H]1/C=C/[C@H](O)[C@@H](C)O
inactive: outcome [1] | Potency [2] | Potency [3] | outcome [4] | Potency [5] | Potency [6] | Potency [7] | Potency [8]

COc1cc2c(c(O)c1OC/C=C(\C)CC/C=C(/C)CCC=C(C)C)CN(C(CCC(=O)O)C(=O)O)C2=O (stereo unspecified)
inactive: outcome [1] inactive [at 17.4 µM] | Potency [2] | Potency [3] | outcome [4] | Potency [5] | Potency [6] | Potency [7] | Potency [8]
